Measurements taken from PubChem BioAssay AID743279 (National Center for Advancing Translational Sciences (NCATS), 2014).
The whole screen tested about 360,000 compounds, of which about 17,000 (4.7%) were called active. About 5% were inconclusive and are not listed. The sample as a whole holds a higher share of actives than the screen did. Values without a mark were called inactive. Cut-off read from the data, not from the text of the source: active = activity change below about -50%; inconclusive = mostly about -30% to -49%; inactive = weaker than that.

Test: qHTS for Inhibitors of Inflammasome Signaling: IL-1-beta AlphaLISA Primary Screen
Conditions: THP-1 LPS/ATP IL-1B secretion, 16 h; at 57.5 µM, active compounds read low
In short: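 Secreted IL-1B measured by AlphaLISA bead assay after 16 h compound exposure of THP-1 cells; compounds (final up to 57.5 uM) added 1 h before LPS (250 ng/mL) and ATP (1.25 mM) stimulation; lower signal means less secretion.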
% is set by controls: 0 for no effect and ±100 for the full control effect.

SMILES	activity change
O=C(CCN1C(=O)c2ccccc2C1=O)NCCN1CCOCC1	-5.01%
Cc1ccc(NS(=O)(=O)c2ccc(C(=O)NCCCN3CCOCC3)cc2)cc1	6.14%
CC1(C(=O)NS(=O)(=O)c2cccc(OC(F)F)c2)CCN1C(=O)COc1ccc(Cl)cc1 (stereo unspecified)	48.6%
COc1ccc(C2CC(c3cccs3)=NN2C(=O)CSc2nncs2)cc1OC (stereo unspecified)	-14.9%
COc1cc(C(O)c2nc(-c3cccc(C(=O)O)c3)cs2)ccc1F (stereo unspecified)	1.15%
Cc1ccc(S(=O)(=O)NNC(=O)/C=C/c2cccc(F)c2)cc1	-11.4%
Cc1cccc(Oc2c([N+](=O)[O-])c(=O)n(C)c3ccccc23)c1	-101% (active)
CCN(CC)CCn1c2ccc(Cl)cc2c2nc(C)sc21	-29.9%
COc1cc(/C=C(/NC(=O)c2ccc(Cl)cc2Cl)C(=O)O)cc(OC)c1OC	2.22%
COc1ccc(-c2nc3cnccn3c2NC(C)(C)CC(C)(C)C)cc1O	-71.3% (active)
COc1ccc(Nc2ncnc3sc(C)cc23)cc1	1.88%
CCC(C)(C)c1ccc(OCC(=O)N(C)C)c(C(C)(C)CC)c1	-90.9% (active)
CC(C)C(NC(=O)c1c(F)cccc1F)C(=O)NCc1ccncc1 (stereo unspecified)	4.1%
O=C1NC[C@H](CCCCN2C[C@H](Cc3ccc(O)cc3)N(CC3CCCCC3)C(=O)C2=O)N(CCc2ccccc2)C1=O	4.81%
Cc1ccc(C(=O)N[C@H](C(=O)N2CCN(c3ncccn3)CC2)C(C)C)cc1	-11.5%
CC1CN(CCOc2ccccc2[N+](=O)[O-])CC(C)O1 (stereo unspecified)	7.14%
c1ccc2c(c1)OC1OC2Oc2ccccc21	10.9%
N#C/C(=C/c1ccc(N2CCCCC2)o1)C(=O)NCCc1c[nH]c2ccccc12	-56.8% (active)
CC1(C(=O)O)CCN1C(=O)/C=C/c1ccccc1 (stereo unspecified)	23.5%
CCN(CC)CCCNC(=O)c1c(O)c2cc(F)cc3c2n(c1=O)C(C)CC3 (stereo unspecified)	67.3%
CCCNC(=O)C1(C)CCN(C(=O)c2ccccc2OC(F)(F)F)C1 (stereo unspecified)	15.8%
COc1ccccc1NC(=O)C(CC(=O)O)Cc1cc(C)cc(C)c1 (stereo unspecified)	14.1%
O=S(=O)(NCC1CCCO1)c1ccc2ccccc2c1 (stereo unspecified)	1.02%
CC(C)c1ccc(C=NNc2ccc([N+](=O)[O-])cn2)cc1	20.1%
CCOc1ccc(CCNC(=O)COC(=O)c2ccc(C)c(S(=O)(=O)N3CCOCC3)c2)cc1OCC	-2.62%
CCOC(=O)/C(C#N)=C/c1cn(CCC(=O)O)nc1-c1ccc(Br)cc1	0%
